Measurements reported in the supplement of paper PMC7411054.
Where a name gives a salt, the structure may show the parent alone.

System: A549-TP53BP1-CLTA
Experiment: phenotypically active (imaging signature differs from DMSO and reproducible) at any of 0.3-9 uM (binary (1 = active, 0 = inactive)); higher = active
Details: treatment time: 24 h
Summary of the method: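 Four wells per concentration (0.3, 1, 3 or 9 µM) were treated for 24 h in each of fifteen gene-edited reporter lines from A549, HepG2 and WPMY1 cells, then imaged live. After normalising live-cell features to solvent control wells, deviation was defined as ≥3 of 4 wells lying past the 95th percentile of control Euclidean distances. Reproducibility was defined as a median replicate Pearson correlation above the 95th percentile of non-replicates. Both had to hold for phenotypic activity.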

Phenotypically active, active:
Nc1nc(Cl)nc2c1ncn2[C@@H]1O[C@H](CO)[C@@H](O)[C@@H]1F [clofarabine] 1
Cc1nc(Nc2ncc(C(=O)Nc3c(C)cccc3Cl)s2)cc(N2CCN(CCO)CC2)n1 [dasatinib] 1
O=C(NCc1cccc(O)c1)Nc1nc(-c2ccncc2)cs1 [RKI 1447 dihydrochloride] 1
CC(C)n1nc(-c2cc3cc(O)ccc3[nH]2)c2c(N)ncnc21 1
COc1ccc(-c2ccc3ncc4c(c3c2)n(-c2ccc(N3CCNCC3)c(C(F)(F)F)c2)c(=O)n4C)cn1 1
CC(C)(C)c1cnc(CSc2cnc(NC(=O)C3CCNCC3)s2)o1 1
O=C(O)c1ccc(Nc2ncc3c(n2)-c2ccc(Cl)cc2C(c2c(F)cccc2F)=NC3)cc1 1
COc1ccc(S(=O)(=O)N(C(C)=O)c2ccccc2/C=C/c2cc[n+]([O-])cc2)cc1 1
CC(C)(C)Nc1nc(Nc2ccc(C(N)=O)cc2)cc(N)c1C#N 1
Nc1cccc(-c2cc3c(Oc4cccc(O)c4)ncnc3[nH]2)c1 1
c1ccc2c(c1)Cc1c(Nc3ccc4c(c3)OCCO4)n[nH]c1-2 1
Cc1c(NC(=O)OC[C@@H]2COCCN2)cn2ncnc(Nc3ccc4c(cnn4Cc4cccc(F)c4)c3)c12 1
CCC(=O)N1CCN(c2ccc(-n3c(=O)ccc4cnc5ccc(-c6cnc7ccccc7c6)cc5c43)cc2C(F)(F)F)CC1 [Torin 1] 1
COc1c(Nc2cc(C)[nH]n2)nc(Sc2ccc(S(=O)(=O)Cc3cccc([N+](=O)[O-])c3F)cc2F)nc1N1CCOCC1 [Centrinone] 1
COc1cc2c(NC3CCN(C(C)C)CC3)nc(N3CCC(F)(F)CC3)nc2cc1OCCCN1CCCC1 1
CC(=O)c1c(C)c2cnc(Nc3ccc(N4CCNCC4)cn3)nc2n(C2CCCC2)c1=O 1
CN1c2ccccc2C(=O)N2CCc3c([nH]c4ccccc34)[C@H]21 [Evodiamine] 1
CO[C@H]1C=CC=C(C)C(=O)NC2=CC(=O)C(NCCN(C)C)=C(C[C@@H](C)C[C@H](OC)[C@H](O)[C@@H](C)C=C(C)[C@@H]1OC(N)=O)C2=O [17-DMAG hydrochloride] 1
Cc1noc(C)c1-c1cc(O)cc(C(O)c2ccccc2)c1 (stereo not drawn) 1
O=C(Nc1ccc(-c2ccnc(Nc3ccc(N4CCOCC4)cc3)n2)cc1)[C@@H]1CCCN1 1
NC1(C(=O)N[C@@H](CCO)c2ccc(Cl)cc2)CCN(c2ncnc3[nH]ccc23)CC1 1
NC(=O)Nc1cc(-c2cccc(F)c2)sc1C(=O)N[C@H]1CCCNC1 [AZD 7762 hydrochloride] 1
COc1cc2nc(-c3cc(F)ccc3O)nc(N[C@@H]3CNC[C@H]3C(C)(C)O)c2cc1OC 1
Cc1c[nH]c2nccc(Oc3c(F)cc(Nc4cc(Cl)nc(N)n4)cc3F)c12 1
C[C@H]1[C@H]2CC[C@H]3[C@@H]4CC=C5C[C@@H](N(C)C)CC[C@]5(C)[C@H]4CC[C@]23CN1C [Conessine] 1
CON(C)C(=O)N1N=C(c2cc(F)ccc2F)S[C@@]1(CCCN)c1ccccc1 [ARRY 520 trifluoroacetate] 1
CC[C@H](CO)Nc1nc(NCc2ccc(-c3ccccn3)cc2)c2ncn(C(C)C)c2n1 1
Oc1cccc(-c2nc(N3CCOCC3)c3oc4ncccc4c3n2)c1 [PI 103 hydrochloride] 1
COc1cc(/C=C/c2ccc(OC)cc2OC)cc(OC)c1 1
COc1cc2c(cc1-c1c(C)noc1C)ncc1[nH]c(=O)n([C@H](C)c3ccccn3)c12 [I-BET 151 dihydrochloride] 1
COc1cccc(-c2cc(F)ccc2[C@H]2Cc3nc(N)nc(C)c3C(=O)N2)n1 1
COc1cc(C(=O)NC2CCN(C)CC2)c(F)cc1Nc1ncc2c(n1)N(C1CCCC1)CC(F)(F)C(=O)N2C [TAK 960 hydrochloride] 1
CC[C@]1(O)C[C@@H]2CN(CCc3c([nH]c4ccccc34)[C@@](C(=O)OC)(c3cc4c(cc3OC)N(C=O)[C@H]3[C@@](O)(C(=O)OC)[C@H](OC(C)=O)[C@]5(CC)C=CCN6CC[C@]43[C@@H]65)C2)C1 [vincristine] 1
